The panel holds about 83,000 compounds, 20% with a hit somewhere; the sample as a whole holds those more often.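 The test compound was applied at a single concentration to cells in 96-well plates for 48 hours, and percent growth was recorded.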 The source made the active and inactive calls.

For the test, the system named is HCC-2998 colon. The test can be described thus: NCI-60 one-dose screen, 48 h (100 = growth as untreated, 0 = no growth, -100 = all killed). To be noted: 10 µM unless noted. The method, then:
Growth inhibition of the HCC-2998 human tumor cell line is measured as a screen for anti-cancer activity. Cells are grown in 96 well plates and exposed to the test compound for 48 hours. Compounds are tested at a single concentration, which is 10^-5 M for most compounds. The reported endpoint is percent growth (GI% or GIPRCNT), where numbers from 0 - 100% represent growth inhibition, and numbers from -100% - 0 represent cell death. For example, a value of 40 represents 60% growth inhibition. A value of 0 means no net growth occurred over the course of the experiment. A value of -40 indicates 40% of cells at the beginning of the experiment died by the end of the experiment. A value of -100 means all cells are dead at the end of the experiment.
NCI-60 Human Tumor Cell Lines Screen was performed using the standard one-dose NCI protocol, which is described in more detail at https://dtp.cancer.gov/discovery_development/nci-60/default.htm.
Compounds with GIPRCNT values below 10 were considered active. Activity score was based on GIPRCNT using the following formula: […]
Score is 0 for GIPRCNT values of 100 or above, 50 for GIPRCNT values of 0, and 100 for GIPRCNT values of -100.
Regarding `N#Cc1c(NC(=O)c2cccc(C(F)(F)F)c2)sc2c1CCC(=O)C2`, the growth was 27.2% (inactive).

In the case of `C=C1C(=O)O[C@H]2[C@H]1CC/C(COC(=O)/C=C\C(=O)NCc1ccc(Cn3c(=O)sn(-c4ccc(Cl)cc4)c3=O)cc1)=C\CC[C@@]1(C)O[C@@H]21`, the growth is -76.8% (active).

Take `COc1cccc(CCC2CCCN(c3cc(C)nc(N)n3)C2)c1` (stereo not given): the growth is 39.4% (inactive).

Consider `CCOC(=O)c1c(C)nc2c(c1N)/C(=C/c1cc(OC)c(OC)c(OC)c1)C(=O)N2c1ccc(OC)cc1`, for which the growth is 95.9% (inactive).

On to `c1ccc([P+](CCCc2n(Cc3ccc4ccccc4c3)c3ccccc3[n+]2Cc2ccc3ccccc3c2)(c2ccccc2)c2ccccc2)cc1`, for which the growth is 53.9% (inactive).

`CCOC(=O)c1ccc(-c2ccc3cc(OC)ccc3c2)nc1C`: the growth was 101% (inactive).

As for `CCOc1cc(C2C(Cl)C(=O)N2n2cnnc2)ccc1O` (stereo not given), the growth is 99.7% (inactive).

In the case of `COc1cc(NC(=O)c2cccc(-c3cc(=O)c4c(OC)c(OC)c(OC)cc4o3)c2)cc(OC)c1OC`, the growth is 74.1% (inactive).

In the case of `CN1CCN(CCCOc2ccc3nc(Nc4cc(Cl)cc(Cl)c4)ccc3c2)CC1`, the growth was -89.2% (active).

For `CN1CCN(c2ccc(Nc3ncc(Cl)c(NC[C@@H]4CCCO4)n3)cc2)CC1`, the growth is 60.7% (inactive).

As to `C/C(=N\NC(N)=S)c1nc2ccc(Cl)cc2[nH]1`, the growth is 55.8% (inactive).

Take `COc1ccc(C(=O)/C=C/C23c4ccccc4C(c4ccccc42)C2C(=O)NC(=O)C23)cc1` (stereo not given): the growth was 100% (inactive).

As for `COc1cc(C(=O)/C=C/c2c(C(F)(F)F)nc3ccccn23)cc(OC)c1OC`, the growth is -97.2% (active).

As to `Fc1ccc(Nc2nc3nonc3nc2Nc2ccc(F)cc2)cc1`, the growth was 13.1% (inactive).

`CCCCCCNC(=O)c1cc(NCc2cc(O)ccc2O)ccc1O`: the growth is 105% (inactive).

In the case of `O=C(Nc1ccccc1Cl)OCCN1CCOCC1`, the growth was 99.6% (inactive).

In the case of `C=C1C(=O)O[C@H]2[C@H]1CC/C(C(=O)NCCCCCCCCNC(=O)/C1=C/CC[C@@]3(C)O[C@H]3[C@H]3OC(=O)C(=C)[C@@H]3CC1)=C\CC[C@@]1(C)O[C@@H]21`, the growth was 97.2% (inactive).

With `C=C(C)[C@@H]1CC[C@@]2(C(=O)O)CC[C@]3(C)C(CCC4[C@@]5(C)CCC(OS(=O)(=O)c6ccccc6)C(C)(C)C5CC[C@]43C)C12` (stereo not given in full), the growth is 33.9% (inactive).

In the case of `O=C1CC(c2ccc3c(c2)OCO3)Nc2cc3c(cc21)OCO3` (stereo not given), the growth is 17.6% (inactive).

Consider `CCN(CC)CCCNC(=O)c1ccc(N)cc1`, for which the growth is 126% (inactive).

In the case of `N#C/C=C(\c1ccc([N+](=O)[O-])cc1)n1nnc2cc(Cl)c(Cl)cc21`, the growth was 19.9% (inactive).

On to `COc1cccc(-c2nc3sccn3c2-c2ccnc(NCCNS(=O)(=O)c3c(Cl)cccc3Cl)c2)c1`, for which the growth was 99.4% (inactive).

`CN(C)c1ccc2cc(-c3ccc(Cl)c(Cl)c3)c(N)nc2c1`: the growth is 44.7% (inactive).

On to `Cn1nnnc1-c1ccc(N)cc1`, for which the growth was 100% (inactive).

In the case of `N#Cc1c(N)nc2c(nnn2-c2cccc(C(F)(F)F)c2)c1N`, the growth was 102% (inactive).

For the compound `CCOC(=O)C(O)C(O)(c1ccccc1)c1ccccc1` (stereo not given), the growth was 99.9% (inactive).

`CC(c1ccc(-n2cccn2)cc1)c1cnc(N2CCc3ccc(C(N)=O)cc3C2)s1` (stereo not given): the growth is 80.9% (inactive).

With `Cc1ccc(-n2nnc(C3=NCCc4c3[nH]c3ccc(Cl)cc43)c2C)cc1`, the growth was 75.5% (inactive).

Consider `COc1ccc(C2CC(c3ccccc3)=NN2c2nc(C)c(C(C)=O)s2)cc1` (stereo not given), for which the growth was 107% (inactive).

Take `CCNCCNc1cc(-c2ccc(C(F)(F)F)cc2)c(C#N)c2nc3cc(Cl)c(Cl)cc3n12`: the growth was -88.9% (active).

Turning to `Cc1nc2ccc(C(=O)NCc3cc(C(=O)O)c(C)o3)cc2nc1C`, the growth is 98% (inactive).

For the compound `C=C(C)[C@@H]1CC[C@]2(CNCCO)CC[C@]3(C)[C@H](CC[C@@H]4[C@@]5(C)CCC(N)[C@@](C)(CO)[C@@H]5CC[C@]43C)[C@@H]12` (stereo not given in full), the growth was -8.22% (active).

On to `CC(C)c1ccc(C(=O)OC(=O)c2ccc(C(C)C)cc2)cc1`, for which the growth was 102% (inactive).

For the compound `CCOc1cc(N)ccc1C(=O)NCCCN(CC)CC`, the growth is 95.9% (inactive).

With `CCCNCC(=O)Nc1ccc(C(=O)OC(C)(C)CC)cc1`, the growth is 99.9% (inactive).

As for `O=C1Nc2ccccc2/C1=N/N=C/c1ccc(OC2OC(CO)C(O)C(O)C2O)cc1` (stereo not given), the growth is 115% (inactive).

For `CCN(CC)CCCC(C)NCc1ccccc1` (stereo not given), the growth is 99.5% (inactive).

As for `CC(C)N(CCOC(=O)Nc1ccccc1Cl)C(C)C`, the growth is 102% (inactive).

Turning to `COc1ccc(OC)c(/C=C2\COc3ccc(O)c(O)c3C2=O)c1`, the growth was 53.9% (inactive).

As to `CC(C)n1nc(C#Cc2cccc(O)c2)c2c(N)ncnc21`, the growth was -2.82% (active).

The values above are taken from PubChem BioAssay (NCI).
